# Assay outcomes deposited in PubChem by National Center for Advancing Translational Sciences (NCATS).
# Giardia killer: kills Giardia lamblia. Giardia lamblia trophozoite viability. AID 540267. activity change, % at 7.66 µM, hits read low. 0.15% of 340,000 active; in the data active = activity change below about -80%; inconclusive = between about -30% and that limit;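 also: parasites exposed to compound for two days anaerobically before the ATP read; % is scaled to controls: 0 for no effect and ±100 for the full control effect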
#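 Giardia trophozoites, 100 cells per well, were exposed to compounds for 48 hrs at 37 deg C under anaerobic conditions; viability was then read as ATP content by bioluminescence after 15-30 min at room temperature.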
# MCF10A rerep: induces DNA re-replication in MCF 10a normal breast cells; MCF 10A DNA re-replication, Hoechst nuclear intensity, 48 h; 2.9% of 350,000 active; AID 624296; Potency, µM (titrated, usually from 46.1 µM), for the others: at the top dose activity, positive = re-replication, most hits filed as activators; also: potency is read from the fitted curve at half-maximal effect; % of control where 0% means no effect; nearly all actives have a fitted effect of over 50% in size
# SW480 rereplic: DNA re-replication induction in SW480 cells | Potency, µM (doses to about 46.1 µM), inactives show top-dose re-replication activation, hits mostly activators | SW480 DNA re-replication, Hoechst DNA content imaging, 48 h | AID 624297 | 1.8% of 340,000 active; also: potency is read from the fitted curve at half-maximal effect; % of control where 0% means no effect; nearly all actives have a fitted effect of over 55% in size
#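 First, 250 cells per well were seeded. Next, compound or vehicle (23 nL) was pinned in, plates sat 48 hr at 37 C. Finally Hoechst was added for 40 min before fluorescence scanning.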
# KB-3-1 tox: kills parental KB-3-1 adenocarcinoma cells. KB-3-1 viability, CellTiter-Glo ATP luminescence, 72 h. Potency, µM (top dose mostly 46.1 µM), hits mostly cytotoxic. 1.4% of 400,000 active. AID 1347075; also: potency is read from the fitted curve at half-maximal effect; % is scaled to controls: 0 for no effect and ±100 for the full control effect; nearly all actives have a fitted effect of over 60% in size
#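 KB-3-1 cells, DMEM (no phenol red) + 10% FBS; compound by pin transfer, 72 h, 37 °C. Readout: CellTiter-Glo luminescence after 10 min. Data normalized, curve-fitted.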
# ASM inhibitor: inhibitors of human secretory acid sphingomyelinase; P17405; placental ASM, HMU-PC fluorogenic substrate, 60 min; Potency, µM (highest dose often 57.5 µM), for the others: at the highest dose activity change, negative = inhibition, hits mostly inhibitors; 0.006% of 340,000 active; AID 504937; also: potency is read from the fitted curve at half-maximal effect
# Target sequence (P17405 47-631 limits assumed): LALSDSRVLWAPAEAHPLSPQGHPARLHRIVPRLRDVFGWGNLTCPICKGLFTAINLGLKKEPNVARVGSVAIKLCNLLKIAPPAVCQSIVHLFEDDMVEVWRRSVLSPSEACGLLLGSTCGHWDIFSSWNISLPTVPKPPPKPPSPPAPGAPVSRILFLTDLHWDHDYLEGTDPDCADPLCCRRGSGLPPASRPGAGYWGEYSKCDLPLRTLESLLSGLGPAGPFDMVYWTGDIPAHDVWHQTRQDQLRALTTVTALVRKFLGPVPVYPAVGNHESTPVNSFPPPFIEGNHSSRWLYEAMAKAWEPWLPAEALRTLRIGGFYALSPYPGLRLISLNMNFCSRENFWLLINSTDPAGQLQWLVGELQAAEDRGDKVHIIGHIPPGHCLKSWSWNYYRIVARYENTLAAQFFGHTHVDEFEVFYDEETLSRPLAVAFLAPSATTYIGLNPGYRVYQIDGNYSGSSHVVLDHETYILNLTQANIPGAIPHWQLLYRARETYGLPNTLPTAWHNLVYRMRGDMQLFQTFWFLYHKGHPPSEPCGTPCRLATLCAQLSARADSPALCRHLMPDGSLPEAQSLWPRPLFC
#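 Fluorescence read-out (Ex 386 nm, Em 447 nm) after stopping the reaction at pH 10. Enzyme: ASM from human placenta; substrate HMU-PC0, 9 uM final; 60 min, 37 °C. Compound preincubation 10 min, ambient temperature.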
# KB-V1 MDR tox: kills drug-selected multidrug resistant KB-V1 cells; KB-V1 MDR cells viability, CellTiter-Glo, 72 h; Potency, µM (series often up to 46.1 µM), hits mostly cytotoxic; 3.4% of 400,000 active; also: potency is read from the fitted curve at half-maximal effect; % is scaled to controls: 0 for no effect and ±100 for the full control effect; nearly all actives have a fitted effect of over 60% in size
#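 Luminescent ATP read-out (CellTiter-Glo, 10 min) measures survival of drug-selected KB-V1 MDR cells after 72 h, 37 degrees C compound exposure. Medium: phenol-red-free DMEM, 10% FBS. Values from fitted concentration-response curves.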
# Active calls of the source: *; i = inactive; ? = inconclusive; . = not tested or not shown. Only some compounds are listed: those with a hit (about 6.9% of all), similar ones and a draw of the others. Unless noted, calls follow the shape of the dose curve; as a rule, active = well fitted curve in the direction sought with a large enough effect; inconclusive = small, poorly fitted or top-dose-only effect, or another doubt; inactive = no such curve, though single readings can be large; an effect the other way counts as inactive or inconclusive.
SMILES,Giardia killer,MCF10A rerep,SW480 rereplic,KB-3-1 tox,ASM inhibitor,KB-V1 MDR tox
O=C(/C=C\c1ccco1)Nc1nc(-c2ccccc2)cs1,-6,?,-14%,i,3%,?
Cn1c(=O)c([N+](=O)[O-])c(N2CCN(Cc3ccc4c(c3)OCO4)CC2)c2ccccc21,-20,-2%,2%,i,-3%,?
CCn1nnc(NC(=O)C(C)Oc2ccc(Cl)cc2Cl)n1 (configuration not stated),-25,1%,-10%,i,3%,18µM*
COc1ccc(NC(=O)C2(C)CCN2Cc2cccc(OC)c2OC)cc1OC (configuration not stated),.,.,.,?,.,8.2µM*
CCOc1ccc(S(=O)(=O)N2CCN(c3ccccc3F)CC2)c2cccnc12,0,16%,16µM*,i,-5%,?
CCCCN(C(=O)CCCc1nc2ccccc2c(=O)[nH]1)c1c(N)n(CCCC)c(=O)[nH]c1=O,6,-2%,-1%,?,-1%,i
Cc1nn(C)c(C)c1NC(=O)COc1ccc(F)cc1Br,4,16%,-7%,i,1%,i
C[C@H]1CCC/C=C/[C@@H]2C[C@H](O)C[C@H]2[C@H](O)[C@H](S(=O)c2ccc(O)cc2)CC(=O)O1 (some centres not stated),-12,21%,?,0.0092µM*,4%,?
Fc1ccc(-c2cn(-c3ccccc3)c3[n+]2CCS3)cc1,9,4%,-5%,?,1%,i
COc1ccc(-c2nn(-c3ccccc3)cc2CN(C)CCn2ccnc2C)c(F)c1,29,2%,0%,i,3%,9.2µM*
CCC(CC)C1C(C#N)=C(N)Oc2n[nH]c(C)c21 (configuration not stated),-4,?,21µM*,i,-2%,i
O=C(Nc1nc(-c2cccs2)c(-c2cccs2)s1)C1CCCC1,-2,?,-9%,?,1%,21µM*
COc1ccc(-c2csc(N(CC3CCCO3)C(=O)c3ccccc3)n2)cc1 (configuration not stated),7,2%,-1%,i,-5%,i
O=C(NNc1cc(N2CCOCC2)nc(N2CCOCC2)n1)c1ccc(Cl)c(Cl)c1,-16,-44%,107%,i,-10%,12µM*
O=C(COC(=O)CC(c1ccccc1)c1ccccc1)NCc1ccc(Cl)cc1,4,?,?,i,-9%,23µM*
CCN(CC)C(=O)CN1C(=O)C2(OCC(C)(C)CO2)c2ccccc21,22,2%,3%,i,1%,16µM*
COC(=O)c1cc(NC(=O)CN(c2cccc(OC)c2)S(=O)(=O)c2ccccc2)ccc1Cl,-4,19%,2%,16µM*,-9%,1.5µM*
Fc1ccc(N2CCN(c3nc(-c4ccco4)cc(C(F)(F)F)n3)CC2)cc1,14,?,-9%,i,-5%,i
Cc1ccc(Cn2nc(C)c(NC(=O)CSc3nc4c(c(C(F)(F)F)n3)CCc3ccccc3-4)c2C)cc1,-18,?,-28%,?,0%,4.1µM*
CCN(CC)c1ccc(/C=C/c2ccc3ccccc3n2)cc1,.,.,.,2.3µM*,.,?
CN(N=O)c1ccc(/C=C/c2ccnc3ccccc23)cc1,.,.,.,i,.,i
CN(C)c1nc(C=C(C#N)C#N)c(Cl)n1-c1ccc(F)cc1,1,?,7.3µM*,?,-1%,?
NC(C(=O)O)C1ON=C(Cl)C1O (configuration not stated),?,0%,?,0.33µM*,1%,1.6µM*
O=C(O)/C=C/c1cn(-c2ccccc2)nc1-c1ccc(-c2ccc([N+](=O)[O-])cc2)o1,3,3.3µM*,?,i,2%,i
